# Values joined by “and” are separate entries in the source; they are usually repeats but may differ in a detail not shown here. Identical values can stand only once. Unmarked numbers belong to inactive results. Inconclusive results are not listed. Entries that show only a call come without a potency. Active and inactive are the calls of the source. Unless noted, calls come from the whole dose curve.
# Experiments:
# [1] = biological target: Estrogen receptor (Homo sapiens) (UniProt P03372); assay: qHTS assay for small molecule agonists of estrogen receptor alpha signaling (AID 588514); note: nearly all actives have a fitted effect of over 70% in size
# Estrogen receptor (Homo sapiens), sequence (P03372 whole entry, looked up): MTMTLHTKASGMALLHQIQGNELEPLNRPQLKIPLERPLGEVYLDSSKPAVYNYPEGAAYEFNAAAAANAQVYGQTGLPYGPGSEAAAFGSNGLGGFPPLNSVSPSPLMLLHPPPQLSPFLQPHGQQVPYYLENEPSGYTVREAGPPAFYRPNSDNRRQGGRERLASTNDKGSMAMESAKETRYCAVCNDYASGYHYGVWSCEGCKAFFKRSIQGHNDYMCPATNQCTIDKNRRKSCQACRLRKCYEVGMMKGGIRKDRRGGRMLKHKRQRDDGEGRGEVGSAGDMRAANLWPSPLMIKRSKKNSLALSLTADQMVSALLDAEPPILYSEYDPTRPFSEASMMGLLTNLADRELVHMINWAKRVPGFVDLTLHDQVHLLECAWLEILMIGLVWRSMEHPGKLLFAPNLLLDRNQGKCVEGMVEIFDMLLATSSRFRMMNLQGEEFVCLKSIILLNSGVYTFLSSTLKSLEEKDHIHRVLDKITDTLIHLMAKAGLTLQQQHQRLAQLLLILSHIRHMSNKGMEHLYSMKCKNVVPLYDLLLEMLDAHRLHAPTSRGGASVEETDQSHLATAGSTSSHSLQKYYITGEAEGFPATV
# Summary of the method: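 Reporter-gene assay. […] controls beta-lactamase in HEK 293 GripTite cells; after 18 hrs with compound, CCF4 substrate is added for 2 hrs and fluorescence is read.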
# [2] = biological target: Peroxisome proliferator-activated receptor gamma (Homo sapiens) (UniProt P37231); assay: qHTS assay for small molecule agonists of peroxisome proliferator-activated receptor gamma signaling (AID 588536; active = well fitted curve in the direction sought with a large enough effect in the signal ratio, with a control signal flat, not every such curve was filed as active; the % refers to the signal ratio)
# Peroxisome proliferator-activated receptor gamma (Homo sapiens), sequence (P37231 whole entry, looked up): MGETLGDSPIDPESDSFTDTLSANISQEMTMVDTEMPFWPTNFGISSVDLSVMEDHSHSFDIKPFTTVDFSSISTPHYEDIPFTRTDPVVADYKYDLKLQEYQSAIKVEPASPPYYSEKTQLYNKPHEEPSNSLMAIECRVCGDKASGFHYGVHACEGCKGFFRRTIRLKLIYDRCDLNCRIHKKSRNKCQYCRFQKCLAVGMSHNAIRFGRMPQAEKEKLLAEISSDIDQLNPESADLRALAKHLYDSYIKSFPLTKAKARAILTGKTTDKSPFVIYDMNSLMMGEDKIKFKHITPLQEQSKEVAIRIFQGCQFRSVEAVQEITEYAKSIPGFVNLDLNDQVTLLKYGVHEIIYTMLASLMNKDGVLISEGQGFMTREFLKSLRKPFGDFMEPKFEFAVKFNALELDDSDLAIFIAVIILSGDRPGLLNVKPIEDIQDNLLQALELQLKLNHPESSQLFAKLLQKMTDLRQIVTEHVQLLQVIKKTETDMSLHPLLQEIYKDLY
# Summary of the method: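 PPAR-gamma-UAS-bla HEK293 cells in medium with 1% charcoal/dextran-treated FBS were exposed to compounds for 16 h at 37 C. Beta-lactamase activity was read with CCF4 substrate (405 nm excitation, 460/530 nm emission).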
# [3] = biological target: Peroxisome proliferator-activated receptor gamma (Homo sapiens) (UniProt P37231); assay: qHTS assay for small molecule antagonists of peroxisome proliferator-activated receptor gamma signaling (AID 588537; active = well fitted inhibition curve with a large enough effect in the signal ratio, with a control signal flat, not every such curve was filed as active; the % refers to the signal ratio;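 note: reporter cells co-stimulated with 50 nM rosiglitazone agonist during compound treatment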)
# Summary of the method: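 PPAR-gamma-UAS-bla HEK293 cells (3000/well, 1% charcoal/dextran-stripped FBS) were preincubated 6-6.5 h at 37 C, given titrated compounds, then stimulated with 50 nM rosiglitazone for 16 h. Beta-lactamase activity was read with CCF4 dye; IC50 came from Hill fits.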
# [4] = biological target: Thyroid hormone receptor beta (Homo sapiens) (UniProt P10828); assay: qHTS assay for small molecule antagonists of thyroid hormone receptor beta signaling (AID 588547; active = well fitted inhibition curve with a large enough effect in the signal ratio, with a control signal flat, not every such curve was filed as active; the % refers to the signal ratio;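 note: cells stimulated with 0.4 nM T3 agonist during compound exposure; series mostly up to about 77 µM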); settings: TR-UAS-bla HEK293, beta-lactamase ratio, antagonist mode, 18 h
# Thyroid hormone receptor beta (Homo sapiens), sequence (P10828 whole entry, looked up): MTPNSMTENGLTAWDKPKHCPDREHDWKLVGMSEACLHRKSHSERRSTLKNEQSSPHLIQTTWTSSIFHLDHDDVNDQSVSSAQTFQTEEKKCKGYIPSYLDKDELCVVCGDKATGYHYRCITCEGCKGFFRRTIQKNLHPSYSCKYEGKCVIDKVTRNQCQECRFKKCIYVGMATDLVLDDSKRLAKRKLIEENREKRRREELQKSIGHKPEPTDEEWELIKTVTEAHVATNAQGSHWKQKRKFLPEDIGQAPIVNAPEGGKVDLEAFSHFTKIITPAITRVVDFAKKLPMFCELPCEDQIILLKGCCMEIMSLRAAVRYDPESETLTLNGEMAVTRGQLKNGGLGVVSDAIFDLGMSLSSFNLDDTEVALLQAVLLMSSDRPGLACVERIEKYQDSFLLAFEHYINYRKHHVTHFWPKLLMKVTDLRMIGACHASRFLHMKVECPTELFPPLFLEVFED
# Summary of the method: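 TR-UAS-bla GripTite HEK293 cells in 2% charcoal/dextran FBS medium were preincubated 4 h at 37 C, given compound (0.59 nM to 92 uM) plus 0.4 nM T3 (final) for 18 h, then CCF4 for 2 h at RT; Hill fit gave IC50.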
# [5] = qHTS assay for small molecule activators of the human pregnane X receptor (PXR) signaling pathway (AID 720659; call rule not given here)
# [6] = biological target: Bile acid receptor (Homo sapiens) (UniProt Q96RI1); assay: qHTS assay for small molecule antagonists of farnesoid X receptor signaling (AID 588526)
# Bile acid receptor (Homo sapiens), sequence (Q96RI1 whole entry, looked up): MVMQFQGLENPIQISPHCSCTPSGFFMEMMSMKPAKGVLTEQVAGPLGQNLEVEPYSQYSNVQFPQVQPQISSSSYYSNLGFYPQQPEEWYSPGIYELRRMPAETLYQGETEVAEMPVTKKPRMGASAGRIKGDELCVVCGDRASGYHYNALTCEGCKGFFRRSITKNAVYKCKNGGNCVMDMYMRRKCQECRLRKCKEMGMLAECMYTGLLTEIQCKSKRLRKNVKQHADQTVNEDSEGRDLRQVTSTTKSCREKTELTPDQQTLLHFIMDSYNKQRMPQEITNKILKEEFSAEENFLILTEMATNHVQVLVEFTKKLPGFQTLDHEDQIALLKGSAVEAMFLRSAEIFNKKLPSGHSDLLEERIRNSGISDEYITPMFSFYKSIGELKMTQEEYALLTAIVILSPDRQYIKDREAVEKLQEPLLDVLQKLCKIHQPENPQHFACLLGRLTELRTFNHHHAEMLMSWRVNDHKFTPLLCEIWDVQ
# Summary of the method: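 Concentration-response titrations were fitted to the Hill equation for half-maximal inhibition and maximal response, with data normalised to 50 uM chenodeoxycholic acid and DMSO control wells. Cells: FXR-UAS-bla HEK293T, dialyzed FBS.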
# [7] = biological target: Glucocorticoid receptor (Homo sapiens) (UniProt P04150); assay: qHTS assay for small molecule agonists of glucocorticoid receptor signaling (AID 588532; active = well fitted curve in the direction sought with a large enough effect in the signal ratio, with a control signal flat; the % refers to the signal ratio); settings: HeLa MMTV-bla, beta-lactamase ratio, agonist, 18 h; activation: active compounds read high, percent of dexamethasone control, DMSO zero
# Glucocorticoid receptor (Homo sapiens), sequence (P04150 whole entry, looked up): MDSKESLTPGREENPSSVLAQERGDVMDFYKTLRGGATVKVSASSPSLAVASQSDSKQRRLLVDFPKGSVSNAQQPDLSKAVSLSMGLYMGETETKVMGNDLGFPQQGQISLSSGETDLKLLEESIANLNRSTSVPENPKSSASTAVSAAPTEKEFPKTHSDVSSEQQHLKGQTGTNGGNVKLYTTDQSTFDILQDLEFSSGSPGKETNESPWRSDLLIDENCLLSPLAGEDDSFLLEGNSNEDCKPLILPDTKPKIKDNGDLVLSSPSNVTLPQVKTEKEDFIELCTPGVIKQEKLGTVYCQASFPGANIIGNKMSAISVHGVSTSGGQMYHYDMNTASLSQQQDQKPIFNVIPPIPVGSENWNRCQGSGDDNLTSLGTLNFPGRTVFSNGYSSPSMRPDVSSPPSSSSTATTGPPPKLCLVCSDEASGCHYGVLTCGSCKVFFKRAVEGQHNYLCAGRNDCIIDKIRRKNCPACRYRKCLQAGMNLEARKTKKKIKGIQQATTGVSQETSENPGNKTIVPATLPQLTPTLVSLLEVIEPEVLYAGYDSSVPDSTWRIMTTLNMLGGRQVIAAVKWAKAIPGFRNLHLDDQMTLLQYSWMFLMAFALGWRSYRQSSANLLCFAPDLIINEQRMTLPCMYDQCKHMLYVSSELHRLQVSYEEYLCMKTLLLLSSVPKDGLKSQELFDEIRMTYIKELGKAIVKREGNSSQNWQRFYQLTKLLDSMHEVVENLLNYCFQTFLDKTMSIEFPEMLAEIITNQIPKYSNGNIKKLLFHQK
# Summary of the method: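 MMTV-bla HeLa, beta-lactamase reporter; medium with 1% charcoal/dextran-stripped FBS; cpds up to 92 uM, 18 h, 37 C; CCF4 readout 460/530 nm; Hill fit → EC50, efficacy vs 0.1 uM dexamethasone = 100%.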
# [8] = biological target: Glucocorticoid receptor (Homo sapiens) (UniProt P04150); assay: qHTS assay for small molecule antagonists of glucocorticoid receptor signaling (AID 588533; active = well fitted inhibition curve with a large enough effect in the signal ratio, with a control signal flat, not every such curve was filed as active; the % refers to the signal ratio;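 note: cells stimulated with 2 nM dexamethasone as agonist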)
# Summary of the method: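 Antagonist-mode qHTS: compound titrations added to GRE-bla HeLa cells, then dexamethasone 2 nM final; 18 h, 37 C. CCF4 FRET fluorescence normalized to dexamethasone and DMSO; IC50 from Hill fit.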
# [9] = qHTS assay for small molecule agonists of the antioxidant response element (ARE) signaling pathway (AID 651741; active = well fitted activation curve with a large enough effect in the signal ratio; the % refers to the signal ratio; note: potency is the fitted concentration of half-maximal effect)
# Summary of the method: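 ARE-bla HepG2 cells (beta-lactamase reporter under ARE control) were plated at 2,000 cells/well, preincubated 5 h at 37 C/5% CO2, then treated with DMSO-dissolved compounds for 16 h at 37 C; LiveBLAzer B/G FRET substrate added, fluorescence read after 2 h at room temperature.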
# [10] = biological target: Androgen receptor (Homo sapiens) (UniProt P10275); assay: qHTS assay for small molecule agonists of androgen receptor signaling (AID 588515; active = well fitted curve in the direction sought with a large enough effect in the signal ratio, with a control signal flat; the % refers to the signal ratio); settings: AR-UAS-bla HEK293, beta-lactamase ratio, agonist 16 h; active compounds read high
# Androgen receptor (Homo sapiens), sequence (P10275 whole entry, looked up): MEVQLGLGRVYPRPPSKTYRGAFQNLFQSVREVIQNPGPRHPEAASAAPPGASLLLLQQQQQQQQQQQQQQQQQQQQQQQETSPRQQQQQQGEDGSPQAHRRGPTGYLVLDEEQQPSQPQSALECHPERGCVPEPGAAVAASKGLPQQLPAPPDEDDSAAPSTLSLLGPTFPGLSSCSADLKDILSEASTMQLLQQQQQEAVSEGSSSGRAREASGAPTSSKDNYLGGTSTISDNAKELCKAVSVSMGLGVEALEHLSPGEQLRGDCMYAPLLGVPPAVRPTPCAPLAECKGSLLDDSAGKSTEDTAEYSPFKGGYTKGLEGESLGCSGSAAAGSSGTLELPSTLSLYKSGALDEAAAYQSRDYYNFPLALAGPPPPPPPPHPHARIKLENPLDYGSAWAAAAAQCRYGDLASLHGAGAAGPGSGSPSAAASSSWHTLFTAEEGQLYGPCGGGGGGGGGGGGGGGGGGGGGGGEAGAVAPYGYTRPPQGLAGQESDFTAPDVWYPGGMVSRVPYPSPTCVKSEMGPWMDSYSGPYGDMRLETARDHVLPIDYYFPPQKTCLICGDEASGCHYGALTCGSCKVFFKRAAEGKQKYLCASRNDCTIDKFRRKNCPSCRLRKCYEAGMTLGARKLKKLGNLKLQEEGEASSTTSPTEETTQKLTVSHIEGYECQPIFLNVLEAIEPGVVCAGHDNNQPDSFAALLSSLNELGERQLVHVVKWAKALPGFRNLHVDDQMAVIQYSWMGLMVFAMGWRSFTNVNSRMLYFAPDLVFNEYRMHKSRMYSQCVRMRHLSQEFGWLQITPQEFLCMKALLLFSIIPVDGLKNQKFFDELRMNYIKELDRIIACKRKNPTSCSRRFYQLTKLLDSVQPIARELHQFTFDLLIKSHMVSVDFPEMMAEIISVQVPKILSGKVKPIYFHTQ
# Summary of the method: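 EC50 and efficacy came from Hill fits of titrations (up to 92 uM) normalized to 30 nM R1881 as 100% and DMSO as 0%. Compound exposure was 16 h at 37 C on AR-UAS-bla HEK293 cells, with a 405/460/530 nm CCF4 fluorescence read.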
# [11] = biological target: Luciferin 4-monooxygenase (Photinus pyralis) (UniProt P08659); assay: Biochemical firefly luciferase enzyme assay for NPC (AID 624030; active = well fitted inhibition curve with a large enough effect;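 note: purified P. pyralis luciferase at 10 nM with luciferin and ATP substrate; series mostly up to about 59 µM; nearly all actives have a fitted effect of over 70% in size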)
# Luciferin 4-monooxygenase (Photinus pyralis), sequence (P08659 whole entry, looked up): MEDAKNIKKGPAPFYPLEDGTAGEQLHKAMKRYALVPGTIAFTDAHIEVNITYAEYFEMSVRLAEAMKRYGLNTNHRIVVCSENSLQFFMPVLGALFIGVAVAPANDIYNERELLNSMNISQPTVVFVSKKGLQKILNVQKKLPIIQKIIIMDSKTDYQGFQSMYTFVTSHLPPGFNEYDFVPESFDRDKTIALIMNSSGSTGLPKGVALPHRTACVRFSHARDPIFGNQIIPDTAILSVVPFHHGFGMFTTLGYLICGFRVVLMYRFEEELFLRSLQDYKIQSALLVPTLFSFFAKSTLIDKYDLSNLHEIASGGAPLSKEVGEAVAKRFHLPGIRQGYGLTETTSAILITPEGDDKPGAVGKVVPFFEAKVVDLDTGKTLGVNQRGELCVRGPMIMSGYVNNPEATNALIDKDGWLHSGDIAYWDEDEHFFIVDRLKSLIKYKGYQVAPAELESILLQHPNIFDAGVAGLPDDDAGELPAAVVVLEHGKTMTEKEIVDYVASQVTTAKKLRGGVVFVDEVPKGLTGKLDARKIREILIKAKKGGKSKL
# Summary of the method: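 Counter-screen for direct inhibition of the luciferase enzyme by approved-drug library compounds, run at 10 nM enzyme in 50 mM Tris acetate (final). Luminescence was read within 5 min of enzyme-buffer addition and normalized to PTC124 versus DMSO (0%).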
# [12] = biological target: Androgen receptor (Homo sapiens) (UniProt P10275); assay: qHTS assay for small molecule antagonists of androgen receptor signaling (AID 588516; active = well fitted curve in the direction sought with a large enough effect in the signal ratio, with a control signal flat, not every such curve was filed as active; the % refers to the signal ratio)
# Summary of the method: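 Antagonist mode: inhibition of R1881-stimulated (10 nM final) bla reporter in GeneBLAzer AR HEK 293 cells, 16 h at 37C, compounds titrated. IC50 and efficacy from Hill-equation fits of 405/460–530 nm FRET ratios.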
# [13] = biological target: Tumor necrosis factor (Homo sapiens) (UniProt P01375); assay: qHTS assay to identify small molecules that stimulate Tumor Necrosis Factor-alpha (TNF-alpha) secretion (AID 651757; active = well fitted curve in the direction sought with a large enough effect in the signal ratio; the % refers to the signal ratio; note: potency is the fitted concentration of half-maximal effect)
# Tumor necrosis factor (Homo sapiens), sequence (P01375 whole entry, looked up): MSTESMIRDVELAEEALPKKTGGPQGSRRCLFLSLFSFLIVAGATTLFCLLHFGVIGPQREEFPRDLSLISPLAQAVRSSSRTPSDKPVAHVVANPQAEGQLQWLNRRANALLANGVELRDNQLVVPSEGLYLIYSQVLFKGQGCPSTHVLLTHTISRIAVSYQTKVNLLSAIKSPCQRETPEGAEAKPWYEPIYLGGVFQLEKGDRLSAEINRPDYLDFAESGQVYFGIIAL
# Summary of the method: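 Secreted TNF-alpha from compound-treated THP-1 cells (17 hrs, 37 C) was quantified with a homogeneous time-resolved fluorescence antibody assay.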
smiles,measurement,setting,value
CNC(=O)Oc1cccc(N=CN(C)C)c1,Potency,[1],inactive
same,Potency,[2],inactive
same,Potency,[3],inactive
same,activity change % (negative = inhibition),[4],4.27%
same,outcome,[5],inactive
CC(C)N(C(=O)COc1nnc(C(F)(F)F)s1)c1ccc(F)cc1,Potency,[1],inactive
same,Potency,[6],inactive
same,activation,[7],1.07%
same,Potency,[8],inactive
same,Potency,[2],inactive
same,activity change % (negative = inhibition),[4],-0.765%
same,Potency,[9],48.6 µM (active)
COC(=O)/C=C(\C)OP(=O)(OC)OC,Potency,[1],inactive
same,activation,[7],-1.06%
same,Potency,[8],inactive
same,Potency,[9],inactive
CC(C)OC(=O)C(O)(c1ccc(Br)cc1)c1ccc(Br)cc1,Potency,[1],inactive
same,activation,[7],-15%
CC1(C)CC/C(=C\c2ccc(Cl)cc2)C1(O)Cn1cncn1 (stereo not drawn),Potency,[1],inactive
same,activation,[10],-0.862%
same,Potency,[8],inactive
same,Potency,[2],inactive
same,activity change % (negative = inhibition),[4],-0.512%
same,Potency,[11],inactive
CCOC(=O)C(Cl)Cc1cc(-n2nc(C)n(C(F)F)c2=O)c(F)cc1Cl (stereo not drawn),Potency,[1],inactive
same,activation,[7],-0.667%
same,Potency,[8],inactive
same,Potency,[2],inactive
same,activity change % (negative = inhibition),[4],18.6%
same,outcome,[5],inactive
CC1=C(C(=O)Nc2ccccc2)S(=O)(=O)CCO1,Potency,[1],inactive
same,activation,[7],-17.4%
same,Potency,[2],inactive
same,Potency,[9],8.63 µM (active)
same,outcome,[5],inactive
CC1(C)C(C(=O)OC(C#N)c2cccc(Oc3ccccc3)c2)C1(C)C (stereo not drawn),Potency,[1],inactive
same,activity change % (negative = inhibition),[4],2.17%
CCCCOC(=O)c1ccccc1C(=O)O,activation,[10],5.7%
same,Potency,[6],inactive
same,Potency,[2],inactive
same,Potency,[3],inactive
same,activity change % (negative = inhibition),[4],6.47%
same,outcome,[5],inactive
N#CC(CCc1ccc(Cl)cc1)(Cn1cncn1)c1ccccc1 (stereo not drawn),Potency,[1],inactive
same,activation,[7],-4.45%
same,Potency,[8],inactive
same,Potency,[9],68.6 µM (active)
CCOP(=O)(OCC)OP(=O)(OCC)OCC,activation,[10],5.85%
same,Potency,[12],inactive
same,Potency,[6],inactive
same,Potency,[2],inactive
same,Potency,[3],inactive
same,activity change % (negative = inhibition),[4],15.3%
same,Potency,[9],inactive
CC(C)[C@@H](Nc1ccc(C(F)(F)F)cc1Cl)C(=O)OC(C#N)c1cccc(Oc2ccccc2)c1 (stereo partly drawn),Potency,[1],inactive
CC1(C)CON(Cc2ccccc2Cl)C1=O,Potency,[1],inactive
same,Potency,[2],inactive
same,Potency,[3],inactive
same,activity change % (negative = inhibition),[4],0.368%
same,Potency,[9],inactive
CN/C(=N\[N+](=O)[O-])NCc1cnc(Cl)s1,Potency,[1],inactive
same,Potency,[2],inactive
same,Potency,[3],inactive
same,activity change % (negative = inhibition),[4],-15.1%
same,outcome,[5],inactive
Cc1ccccc1CO[C@@H]1C[C@@]2(C(C)C)CC[C@]1(C)O2,activation,[10],-0.477%
same,Potency,[12],inactive
same,Potency,[2],inactive
same,Potency,[3],inactive
same,Potency,[9],inactive
O=C1C=CC(=O)c2ccccc21,activation,[10],0.338%
same,Potency,[6],inactive
same,activation,[7],0.432%
same,Potency,[8],inactive
same,Potency,[2],inactive
same,Potency,[3],inactive
same,Potency,[9],54.5 µM (active)
same,outcome,[5],inactive
c1ccc2c(c1)c1cccc3ccc4cccc2c4c31,activation,[10],7.55%
same,Potency,[9],6.86 µM (active)
same,Potency,[13],29.8 µM (active)
CNC(=O)N(C)c1nc2ccccc2s1,activation,[10],-11.3%
same,Potency,[6],inactive
same,Potency,[8],inactive
same,Potency,[2],inactive
same,Potency,[3],inactive
same,activity change % (negative = inhibition),[4],9.18%
CCCCOC(=O)[C@@H](C)Oc1ccc(Oc2ccc(C#N)cc2F)cc1,Potency,[1],inactive
same,activation,[7],-11.2%
same,Potency,[8],inactive
same,Potency,[2],inactive
same,Potency,[3],inactive
same,activity change % (negative = inhibition),[4],0.16%
same,outcome,[5],inactive
O=C(O)C(F)(F)C(F)(F)C(F)(F)C(F)(F)C(F)(F)C(F)(F)C(F)(F)C(F)(F)C(F)(F)F,Potency,[1],inactive
same,Potency,[8],inactive
same,Potency,[2],inactive
same,activity change % (negative = inhibition),[4],-14.6% and -11.9%
same,outcome,[5],inactive
ClCc1ccccc1Cl,activation,[10],1.96%
same,Potency,[12],inactive
same,Potency,[6],inactive
same,activation,[7],-3.29%
same,Potency,[8],inactive
same,Potency,[2],inactive
same,Potency,[3],inactive
same,activity change % (negative = inhibition),[4],-5.68%
same,outcome,[5],inactive
CCC(C)(C)c1cc(-n2nc3ccccc3n2)c(O)c(C(C)(C)CC)c1,activation,[10],3.42%
same,activation,[7],2.15%
same,Potency,[8],inactive
same,activity change % (negative = inhibition),[4],12%
same,Potency,[9],30.6 µM (active)
same,outcome,[5],inactive
N#CN=C1SCCN1Cc1ccc(Cl)nc1,Potency,[1],inactive
same,activation,[7],0.0374%
same,Potency,[2],inactive
same,Potency,[3],inactive
same,activity change % (negative = inhibition),[4],-1.19%
same,Potency,[9],inactive
COC(=O)N(C(=O)N1COC2(C(=O)OC)Cc3cc(Cl)ccc3C2=N1)c1ccc(OC(F)(F)F)cc1 (stereo not drawn),Potency,[1],inactive
same,activation,[7],17.1%
C=C(C)C(=O)OCC(CC)CCCC (stereo not drawn),Potency,[1],inactive
same,Potency,[8],inactive
same,Potency,[2],inactive
same,activity change % (negative = inhibition),[4],10.1%
same,Potency,[9],inactive
same,outcome,[5],inactive
CC(C)=C[C@@H]1[C@@H](C(=O)OCN2C(=O)C3=C(CCCC3)C2=O)C1(C)C,activation,[10],0.858%
same,activation,[7],11.7%
same,activity change % (negative = inhibition),[4],7.01%
same,Potency,[9],54.5 µM (active)
O=[N+]([O-])c1ccc2ccc3cccc4ccc1c2c34,activation,[10],-12%
same,activation,[7],-22%
same,Potency,[3],inactive
same,activity change % (negative = inhibition),[4],-20.5%
same,Potency,[9],4.33 µM (active)
same,outcome,[5],inactive

# Reference: PubChem BioAssay (NCATS)
